This is a sample that favours compounds with a hit; in the whole collection about 0.93% have one here.
RPL19A-GFP yeast = RPL19A-GFP expression modulators in yeast, primary screen, cell-based, S. cerevisiae, multiplex flow cytometry, MLPCN. actives 0.3% (n = 330,000). AID 2025, 2009. percent response vs DMSO, % at 10 µM. S. cerevisiae RPL19A-GFP strain, 3 h; stronger effect = lower value;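 active = percent response vs DMSO below 50%; inconclusive = fewer than 70 events counted for the yeast strain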;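 also: median channel GFP fluorescence of the barcoded RPL19A-GFP strain; ratio of sample median GFP to plate DMSO average so 100% = DMSO; lower means less RPL19A-GFP as with rapamycin TOR inhibition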
LAP4 TOR yeast = modulators of LAP4-GFP expression in yeast, primary screen, S. cerevisiae, multiplex flow cytometry, MLPCN library; 3 h; median GFP as percent of DMSO wells; actives 0.34% (n = 320,000); GFP response vs DMSO, % at 10 µM; AID 2023, 2009;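 active = GFP response vs DMSO above a set limit, about the screen mean plus 3 SD, cut at about 150% in these data; inconclusive = under 70 cell events counted for the yeast strain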
AGP1-GFP MLPCN = modulators of AGP1-GFP expression in yeast TOR pathway, primary screen, cell-based, multiplex flow cytometry, S. cerevisiae, MLPCN library. 3 h; GFP as percent of DMSO wells. GFP response vs DMSO, % at 10 µM. actives 0.02% (n = 320,000). AID 2066, 2009;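 active = GFP response relative to DMSO above a set limit, near screen average plus 3 SD, cut at about 150% in these data; inconclusive = fewer than 70 cells counted for the yeast strain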;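 also: median GFP channel fluorescence of the gated AGP1 strain per well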
MEP2-GFP yeast = modulators of MEP2-GFP levels in yeast, primary screen, S. cerevisiae, multiplex flow cytometry, MLPCN library; GFP response vs DMSO, % at 10 µM; actives 0.51% (n = 330,000); S. cerevisiae MEP2-GFP strain, 3 h; 100% = DMSO control level;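 active = GFP response versus DMSO above a set limit, roughly screen mean plus 3 SD, cut at about 180% in these data; inconclusive = fewer than 70 cells counted for a yeast strain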;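 also: median GFP fluorescence of the barcode-gated MEP2-GFP cells per well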
CIT2 TOR yeast = modulators of CIT2-GFP expression in yeast, primary screen, S. cerevisiae, GFP fusion, multiplex flow cytometry, MLPCN library; S. cerevisiae CIT2-GFP strain, 3 h; 100 means same as DMSO wells; GFP response vs DMSO, % at 10 µM; actives 0.065% (n = 320,000);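 active = GFP response relative to DMSO above a set limit, near the screen mean plus 3 SD, cut at about 150% in these data; inconclusive = Fewer than 70 cells measured for a yeast strain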;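 also: ratio of well median GFP fluorescence to mean of DMSO wells on the plate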
An asterisk follows results filed as active; [ ] = another dose, or the depositor's remark.

How did CN1CCN(C2=C(Cl)C(=O)C(c3cnc(N4CCCCC4)s3)=C(Cl)C2=O)CC1 do in these assays?
RPL19A-GFP yeast: 94; LAP4 TOR yeast: 196*[may fluoresce violet]; AGP1-GFP MLPCN: 17; MEP2-GFP yeast: 319*[may fluoresce violet]; CIT2 TOR yeast: inconclusive

Results for Cc1cc(NC(=O)CSc2nnnn2-c2cc(Cl)ccc2C)no1 ?
RPL19A-GFP yeast: 99; LAP4 TOR yeast: 104; AGP1-GFP MLPCN: 102; MEP2-GFP yeast: 98; CIT2 TOR yeast: 102

Results for Cc1ccc(S(=O)(=O)N2CCN(C(=O)C(Cc3ccccc3)NC(=O)c3ccccc3)CC2)cc1 (centres undefined) ?
RPL19A-GFP yeast: 96; LAP4 TOR yeast: 96; AGP1-GFP MLPCN: 96; MEP2-GFP yeast: 91; CIT2 TOR yeast: 87

What do the screens show for `Cc1ccc(N(C(=O)c2csnn2)C(C(=O)NC2CCCC2)c2cccnc2)c(C)c1` (centres undefined)?
RPL19A-GFP yeast: 121; LAP4 TOR yeast: 108; AGP1-GFP MLPCN: 109; MEP2-GFP yeast: 116; CIT2 TOR yeast: 111

How did Cc1cccc(NC(=O)N2CCc3ccccc3C2)c1C do in these assays?
RPL19A-GFP yeast: 117; LAP4 TOR yeast: 85; AGP1-GFP MLPCN: 85; MEP2-GFP yeast: 102; CIT2 TOR yeast: 88

Results for O=C(Nc1nc(-c2ccccn2)cs1)c1ccc(Br)s1 ?
RPL19A-GFP yeast: 57; LAP4 TOR yeast: 197*[may fluoresce violet]; AGP1-GFP MLPCN: 17; MEP2-GFP yeast: 114; CIT2 TOR yeast: inconclusive

How did CCOc1ncccc1C(=O)NCCc1ccc(S(N)(=O)=O)cc1 do in these assays?
RPL19A-GFP yeast: 38*[may fluoresce violet]; LAP4 TOR yeast: 60; AGP1-GFP MLPCN: inconclusive; MEP2-GFP yeast: 231*[may fluoresce violet]; CIT2 TOR yeast: inconclusive

How did Oc1c(C(c2ccccn2)N2CCC(Cc3ccccc3)CC2)cc(Cl)c2cccnc12 (centres undefined) do in these assays?
RPL19A-GFP yeast: 45*[may fluoresce violet]; LAP4 TOR yeast: 169*[may fluoresce violet]; AGP1-GFP MLPCN: inconclusive; MEP2-GFP yeast: 299*[may fluoresce violet]; CIT2 TOR yeast: inconclusive

What do the screens show for `NNC(=O)c1ccc(CSc2cccc3cccnc23)cc1`?
RPL19A-GFP yeast: 103; LAP4 TOR yeast: 114; AGP1-GFP MLPCN: 102; MEP2-GFP yeast: 109; CIT2 TOR yeast: 96

What do the screens show for `CCN(CC)CCn1c(N)nc2ccccc21`?
RPL19A-GFP yeast: 89; LAP4 TOR yeast: 71; AGP1-GFP MLPCN: 27; MEP2-GFP yeast: 317*[may fluoresce violet]; CIT2 TOR yeast: inconclusive

What do the screens show for `CC(C)(C)C1=CC=C(C(C)(C)C)C(=O)C1=O`?
RPL19A-GFP yeast: 97; LAP4 TOR yeast: 175*; AGP1-GFP MLPCN: 92; MEP2-GFP yeast: 91; CIT2 TOR yeast: 95

What do the screens show for `CCOC(=O)C1=C(C)N=C2SC(C(=O)OC)=CC(=O)N2C1c1cccc(OC)c1` (centres undefined)?
RPL19A-GFP yeast: 103; LAP4 TOR yeast: 98; AGP1-GFP MLPCN: 105; MEP2-GFP yeast: 91; CIT2 TOR yeast: 101

What do the screens show for `CC(=O)NC(=S)NNC(=O)CCc1ccccc1`?
RPL19A-GFP yeast: 95; LAP4 TOR yeast: 107; AGP1-GFP MLPCN: 101; MEP2-GFP yeast: 100; CIT2 TOR yeast: 94

Results for Cc1[nH]c2ccccc2c1C(c1ccccn1)N1CCC(C(N)=O)CC1 (centres undefined) ?
RPL19A-GFP yeast: 85; LAP4 TOR yeast: 150*; AGP1-GFP MLPCN: 79; MEP2-GFP yeast: 84; CIT2 TOR yeast: 79

Results for CN(C)c1ccc(C(CNC(=O)Cc2cccc3ccccc23)N(C)C)cc1 (centres undefined) ?
RPL19A-GFP yeast: 98; LAP4 TOR yeast: 99; AGP1-GFP MLPCN: 104; MEP2-GFP yeast: 96; CIT2 TOR yeast: 98

How did N#Cc1ccc(-c2nc3ccc(Br)cc3c(=O)n2O)cc1 do in these assays?
RPL19A-GFP yeast: 85; LAP4 TOR yeast: 131; AGP1-GFP MLPCN: 87; MEP2-GFP yeast: 96; CIT2 TOR yeast: 80

How did Cc1cc(NC(=O)CSc2nnnn2-c2ccccc2F)no1 do in these assays?
RPL19A-GFP yeast: 63; LAP4 TOR yeast: 89; AGP1-GFP MLPCN: 15; MEP2-GFP yeast: 256*[may fluoresce violet]; CIT2 TOR yeast: inconclusive

Screens: PubChem, NMMLSC
